Experimental data as given in PubChem BioAssay (NCI).
The panel holds about 83,000 compounds, 20% with a hit somewhere; the sample as a whole holds those more often.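 Plates (96-well) were seeded with cells, treated with compound at one concentration, and incubated for 48 hours before percent growth was determined.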 A number with no mark means an inactive call. Active and inactive are the calls of the source. The calls were made as follows: active = growth percent below 10; inactive = the rest.

Key:
Assay in all cases: NCI-60 one-dose screen, 48 h (100 = growth as untreated, 0 = no growth, -100 = all killed)
Conditions in all cases: 10 µM
NCI-H23 lung = test system: NCI-H23 lung
NCI-H226 lung = test system: NCI-H226 lung
NCI-H322M lung = test system: NCI-H322M lung
HOP-62 NSCLC = test system: HOP-62 NSCLC
NCI-H460 lung = test system: NCI-H460 lung
HOP-92 NSCLC = test system: HOP-92 NSCLC
NCI-H522 lung = test system: NCI-H522 lung
A549/ATCC NSCLC = test system: A549/ATCC NSCLC
786-0 renal = test system: 786-0 renal
COLO 205 colon = test system: COLO 205 colon

SMILES | growth (NCI-H23 lung) [%] | growth (NCI-H226 lung) | growth (NCI-H322M lung) | growth (HOP-62 NSCLC) | growth (NCI-H460 lung) | growth (HOP-92 NSCLC) | growth (NCI-H522 lung) | growth (A549/ATCC NSCLC) [%] | growth (786-0 renal) | growth (COLO 205 colon)
CCCc1c(CC)c(=N)c2ccccc2n1C | 88 | 83.2% | 71% | 68.2% | 65.9% | 76.1% | 73.6% | 50.4 | 41% | -18.5% (active)
FC(F)(F)c1ccc(-c2cnc(Br)nc2NC2CCCCCC2)cc1 | 33.1 | 53.1% | 78.2% | 53.5% | 28.6% | -21.4% (active) | 7.77% (active) | 28.8 | 54.6% | 25.1%
Cc1noc(C)c1-c1ccc2nc(NC(=O)[C@H]3CCN(C#N)C3)cn2c1 | 76.1 | 91.1% | 99.3% | 92.8% | 98.7% | 67.3% | 25.2% | 94.6 | 78.6% | 82.6%
C[n+]1c(/C=C/c2c[nH]c3ccccc23)ccc2ccccc21 | 71.5 | 62.3% | 69.8% | 75.4% | 34.5% | 37.9% | 53.4% | 46.6 | 82.9% | 45.8%
Nc1nsc(C(=O)c2ccc(O)cc2)n1 | 98.6 | 104% | 105% | 76.4% | 110% | 88% | 91.8% | 83.7 | 117% | 106%
C[C@H](NC(=O)[C@@H]1CSSC[C@@H](NC(=O)Cc2nc3ccccc3cc2O)C(=O)NCC(=O)N1C)c1ccccc1 | 106 | 104% | 105% | 90.2% | 94.2% | 116% | 88.3% | 90.5 | 114% | 89.7%
CCOC(=O)c1cc2c(n1Cc1cc(OC)cc(OC)c1)-c1oncc1CC2 | 38.4 | 30.5% | -1.31% (active) | 58% | 9.46% (active) | 80% | 4.32% (active) | 29 | 33.7% | 1.38% (active)
Cc1cc(Cl)ccc1Nc1nc(C(F)(F)F)ccc1C(=O)N/N=C/c1ccccc1Cl | 16.9 | -12.4% (active) | 9.54% (active) | -6.31% (active) | 5.74% (active) | -1.9% (active) | -2.69% (active) | 13.5 | -40.1% (active) | 4.36% (active)
O=C(O)c1ccccc1C(=O)c1cccc2c(F)cccc12 | 102 | 97.4% | 108% | 105% | 115% | 83% | 103% | 96.9 | 104% | 102%
COc1cc(-c2cc(-c3cc(OC)c(OC)c(OC)c3)nc3nc(N)[nH]c(=O)c23)ccc1Oc1ccnc2cc(Cl)ccc12 | 42.1 | 76% | 37.5% | 29.8% | 13.8% | 6.33% (active) | 29.9% | 32.3 | 51.4% | 105%
O=C(Nc1ccc(OCc2nnc(-c3ccccc3)o2)c(F)c1)Nc1ccc(Cl)c(Cl)c1 | 53 | 72.3% | 62.5% | 76.6% | 36.6% | 55.5% | 35% | 55.5 | 82.1% | 58.9%
